According to publication PMC7862700, “An all-to-all approach to the identification of sequence-specific readers for epigenetic DNA modifications on cytosine”:

Legend:
Test in all cases: DAPPL (digital affinity profiling via proximity ligation, sequencing); 10 mM Tris-HCl pH 7.5, 50 mM NaCl, 1 mM DTT, 4% glycerol, room temperature, 30 min; GST-TFs on glutathione beads, 16-mer random dsDNA library, 0.1% formaldehyde crosslink after washing; high values mean tight binding
FEV = molecular target: T1, FEV (Homo sapiens, UniProt Q99581 1-238); settings: protein: recombinant; tags: N-terminal GST; dsDNA, one strand shown
T1 sequence: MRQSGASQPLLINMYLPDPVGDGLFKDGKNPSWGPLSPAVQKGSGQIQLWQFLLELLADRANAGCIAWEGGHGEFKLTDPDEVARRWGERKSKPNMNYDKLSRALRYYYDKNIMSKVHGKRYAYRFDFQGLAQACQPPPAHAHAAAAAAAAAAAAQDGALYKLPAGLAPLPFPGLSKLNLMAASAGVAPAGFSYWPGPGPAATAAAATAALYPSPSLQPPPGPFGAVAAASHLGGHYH
Procedure, shortened: (§1)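 Human transcription factors fused to GST were expressed in yeast, captured on glutathione beads, given DNA barcodes and pooled with a GST-only negative control. Pools were incubated with 200 nmole of a 16-mer random double-stranded DNA library in Tris/NaCl/DTT/glycerol buffer at room temperature for 30 min. They were then washed, crosslinked with 0.1% formaldehyde, proximity-ligated (BsaI/T4 ligase, 1 h, 37 °C), PCR-amplified and sequenced on an Illumina NextSeq500. Binding signal is each 6-mer's read frequency for a factor divided by its frequency for the GST control.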

ETV5 = ETV5 (Homo sapiens, UniProt P41161 1-510); settings: protein: recombinant; tags: N-terminal GST; dsDNA, one strand shown
Procedure, shortened: as §1

HSF1 = HSF1 (Homo sapiens, UniProt Q00613 1-529); settings: protein: recombinant; tags: N-terminal GST; chain copies: 3; dsDNA, one strand shown
Procedure, shortened: as §1

SPIC = molecular target: T2, SPIC (Homo sapiens, UniProt Q8N5J4 1-248); settings: protein: recombinant; tags: N-terminal GST; dsDNA, one strand shown
T2 sequence: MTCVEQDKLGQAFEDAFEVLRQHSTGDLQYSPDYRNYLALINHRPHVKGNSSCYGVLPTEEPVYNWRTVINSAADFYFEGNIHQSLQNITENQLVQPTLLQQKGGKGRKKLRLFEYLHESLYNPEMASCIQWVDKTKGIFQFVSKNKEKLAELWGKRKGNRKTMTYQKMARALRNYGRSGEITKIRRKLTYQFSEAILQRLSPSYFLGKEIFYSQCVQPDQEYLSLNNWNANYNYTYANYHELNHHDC
Procedure, shortened: as §1

ELF4 = ELF4 (Homo sapiens, UniProt Q99607 1-663); settings: protein: recombinant; tags: N-terminal GST; dsDNA, one strand shown
Procedure, shortened: as §1

ELK4 = molecular target: T3, ELK4 (Homo sapiens, UniProt P28324-2 1-405); settings: protein: recombinant; tags: N-terminal GST; dsDNA, one strand shown
T3 sequence: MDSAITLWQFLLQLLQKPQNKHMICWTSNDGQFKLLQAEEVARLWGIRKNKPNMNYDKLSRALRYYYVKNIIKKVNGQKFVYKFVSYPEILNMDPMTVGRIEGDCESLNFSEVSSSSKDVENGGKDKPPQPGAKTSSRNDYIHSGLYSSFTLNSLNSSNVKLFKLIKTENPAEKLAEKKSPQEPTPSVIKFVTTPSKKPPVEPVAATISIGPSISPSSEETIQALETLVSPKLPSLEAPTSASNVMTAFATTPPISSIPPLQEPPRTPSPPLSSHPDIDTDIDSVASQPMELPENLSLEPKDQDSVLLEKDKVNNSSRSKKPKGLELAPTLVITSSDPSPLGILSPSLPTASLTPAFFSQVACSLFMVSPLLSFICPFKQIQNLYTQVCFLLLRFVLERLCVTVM
Procedure, shortened: as §1

ETV2 = molecular target: T4, ETV2 (Homo sapiens, UniProt O00321 1-342); settings: protein: recombinant; tags: N-terminal GST; dsDNA, one strand shown
T4 sequence: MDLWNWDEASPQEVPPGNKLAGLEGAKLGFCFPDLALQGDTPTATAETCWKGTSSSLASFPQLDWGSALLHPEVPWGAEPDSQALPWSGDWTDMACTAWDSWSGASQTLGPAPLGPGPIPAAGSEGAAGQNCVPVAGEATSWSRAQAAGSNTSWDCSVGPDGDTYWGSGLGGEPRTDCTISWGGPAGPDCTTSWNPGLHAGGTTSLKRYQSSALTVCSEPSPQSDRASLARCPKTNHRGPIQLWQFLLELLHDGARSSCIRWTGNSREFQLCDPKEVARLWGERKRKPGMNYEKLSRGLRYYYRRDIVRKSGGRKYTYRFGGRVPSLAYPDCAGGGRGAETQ
Procedure, shortened: as §1

ELF3 = molecular target: T5, ELF3 (Homo sapiens, UniProt P78545 1-371); settings: protein: recombinant; tags: N-terminal GST; dsDNA, one strand shown
T5 sequence: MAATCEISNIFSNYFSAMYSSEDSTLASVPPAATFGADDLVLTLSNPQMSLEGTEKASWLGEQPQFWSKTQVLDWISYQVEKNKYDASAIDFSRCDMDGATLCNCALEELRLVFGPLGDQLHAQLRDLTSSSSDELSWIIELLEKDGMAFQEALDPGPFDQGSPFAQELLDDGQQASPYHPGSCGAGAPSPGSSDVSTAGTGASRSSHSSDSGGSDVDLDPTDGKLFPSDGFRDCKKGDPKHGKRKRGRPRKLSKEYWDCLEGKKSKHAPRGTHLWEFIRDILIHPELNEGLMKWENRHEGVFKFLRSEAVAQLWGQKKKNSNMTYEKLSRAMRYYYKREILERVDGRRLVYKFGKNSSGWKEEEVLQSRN
Procedure, shortened: as §1

CRX = CRX (Homo sapiens, UniProt O43186 1-299); settings: protein: recombinant; tags: N-terminal GST; dsDNA, one strand shown
Procedure, shortened: as §1

ETV1 = ETV1 (Homo sapiens, UniProt P50549 1-477); settings: protein: recombinant; tags: N-terminal GST; dsDNA, one strand shown
Procedure, shortened: as §1

ERF = molecular target: T6, ERF (Homo sapiens, UniProt P50548 1-548); settings: protein: recombinant; tags: N-terminal GST; dsDNA, one strand shown
T6 sequence: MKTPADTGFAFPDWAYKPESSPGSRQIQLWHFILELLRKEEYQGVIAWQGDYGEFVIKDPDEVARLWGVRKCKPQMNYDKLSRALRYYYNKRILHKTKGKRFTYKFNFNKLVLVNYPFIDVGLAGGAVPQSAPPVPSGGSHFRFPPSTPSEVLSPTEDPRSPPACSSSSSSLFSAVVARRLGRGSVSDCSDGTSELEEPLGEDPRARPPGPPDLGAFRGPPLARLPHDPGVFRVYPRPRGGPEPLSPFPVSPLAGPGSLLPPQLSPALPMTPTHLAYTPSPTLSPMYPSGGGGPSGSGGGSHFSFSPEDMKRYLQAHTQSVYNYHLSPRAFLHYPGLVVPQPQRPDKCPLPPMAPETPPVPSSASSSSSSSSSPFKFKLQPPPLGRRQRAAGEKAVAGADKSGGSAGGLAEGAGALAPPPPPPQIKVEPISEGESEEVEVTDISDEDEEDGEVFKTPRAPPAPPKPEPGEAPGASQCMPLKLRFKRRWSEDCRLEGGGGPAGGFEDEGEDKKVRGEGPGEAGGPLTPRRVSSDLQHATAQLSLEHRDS
Procedure, shortened: as §1

ETV3L = molecular target: T7, ETV3L (Homo sapiens, UniProt Q6ZN32 1-361); settings: protein: recombinant; tags: N-terminal GST; dsDNA, one strand shown
T7 sequence: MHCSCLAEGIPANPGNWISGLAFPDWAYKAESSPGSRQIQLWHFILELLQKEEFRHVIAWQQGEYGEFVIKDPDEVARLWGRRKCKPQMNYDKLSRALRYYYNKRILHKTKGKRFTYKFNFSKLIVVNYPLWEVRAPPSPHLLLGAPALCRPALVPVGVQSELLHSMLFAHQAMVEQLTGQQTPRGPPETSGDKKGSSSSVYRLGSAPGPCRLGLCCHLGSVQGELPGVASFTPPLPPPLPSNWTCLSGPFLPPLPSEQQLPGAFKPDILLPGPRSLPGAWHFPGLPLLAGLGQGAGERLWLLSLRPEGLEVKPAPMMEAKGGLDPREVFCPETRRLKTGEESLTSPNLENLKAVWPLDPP
Procedure, shortened: as §1

ETS2 = molecular target: T8, ETS2 (Homo sapiens, UniProt P15036 1-469); settings: protein: recombinant; tags: N-terminal GST; dsDNA, one strand shown
T8 sequence: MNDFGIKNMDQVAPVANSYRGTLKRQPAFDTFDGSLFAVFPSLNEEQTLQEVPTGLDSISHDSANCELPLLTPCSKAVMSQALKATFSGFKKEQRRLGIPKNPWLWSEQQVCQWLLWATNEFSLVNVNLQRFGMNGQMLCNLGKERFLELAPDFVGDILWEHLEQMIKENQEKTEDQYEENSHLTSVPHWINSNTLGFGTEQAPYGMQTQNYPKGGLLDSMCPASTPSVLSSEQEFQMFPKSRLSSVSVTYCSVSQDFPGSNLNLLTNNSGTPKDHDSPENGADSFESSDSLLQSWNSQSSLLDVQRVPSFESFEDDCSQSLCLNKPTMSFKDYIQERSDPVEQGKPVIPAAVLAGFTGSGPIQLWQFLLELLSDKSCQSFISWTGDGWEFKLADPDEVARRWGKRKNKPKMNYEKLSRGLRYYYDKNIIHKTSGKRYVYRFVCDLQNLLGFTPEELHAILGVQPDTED
Procedure, shortened: as §1

SPDEF = molecular target: T9, SPDEF (Homo sapiens, UniProt O95238 1-335); settings: protein: recombinant; tags: N-terminal GST; dsDNA, one strand shown
T9 sequence: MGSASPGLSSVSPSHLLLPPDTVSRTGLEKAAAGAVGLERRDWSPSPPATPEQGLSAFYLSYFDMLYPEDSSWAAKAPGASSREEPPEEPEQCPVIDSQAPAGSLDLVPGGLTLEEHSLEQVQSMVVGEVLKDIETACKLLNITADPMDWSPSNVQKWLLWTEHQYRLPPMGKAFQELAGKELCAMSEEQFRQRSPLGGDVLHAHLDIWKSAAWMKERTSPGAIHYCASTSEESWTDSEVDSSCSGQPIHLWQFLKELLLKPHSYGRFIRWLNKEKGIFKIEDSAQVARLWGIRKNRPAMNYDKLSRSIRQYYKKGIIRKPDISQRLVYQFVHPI
Procedure, shortened: as §1

ETV7 = molecular target: T10, ETV7 (Homo sapiens, UniProt Q9Y603 1-341); settings: protein: recombinant; tags: N-terminal GST; dsDNA, one strand shown
T10 sequence: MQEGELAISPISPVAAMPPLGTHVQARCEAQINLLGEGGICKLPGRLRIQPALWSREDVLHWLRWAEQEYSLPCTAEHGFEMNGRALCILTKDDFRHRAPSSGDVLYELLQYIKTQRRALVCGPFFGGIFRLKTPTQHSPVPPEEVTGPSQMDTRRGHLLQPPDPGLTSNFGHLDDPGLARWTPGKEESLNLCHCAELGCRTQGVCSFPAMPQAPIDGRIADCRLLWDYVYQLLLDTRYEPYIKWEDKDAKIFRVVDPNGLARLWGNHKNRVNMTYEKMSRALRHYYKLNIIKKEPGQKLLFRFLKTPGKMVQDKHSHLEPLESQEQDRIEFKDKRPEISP
Procedure, shortened: as §1

ELF5 = molecular target: T11, ELF5 (Homo sapiens, UniProt Q9UKW6-2 1-255); settings: protein: recombinant; tags: N-terminal GST; dsDNA, one strand shown
T11 sequence: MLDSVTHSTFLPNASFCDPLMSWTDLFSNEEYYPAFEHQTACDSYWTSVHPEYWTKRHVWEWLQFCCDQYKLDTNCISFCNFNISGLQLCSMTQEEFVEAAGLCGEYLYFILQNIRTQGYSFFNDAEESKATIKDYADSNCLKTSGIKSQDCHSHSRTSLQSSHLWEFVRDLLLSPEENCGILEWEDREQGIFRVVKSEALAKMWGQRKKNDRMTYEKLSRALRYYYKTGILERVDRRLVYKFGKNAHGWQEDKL
Procedure, shortened: as §1

ETV3 = molecular target: T12, ETV3 (Homo sapiens, UniProt P41162-2 1-143); settings: protein: recombinant; tags: N-terminal GST; dsDNA, one strand shown
T12 sequence: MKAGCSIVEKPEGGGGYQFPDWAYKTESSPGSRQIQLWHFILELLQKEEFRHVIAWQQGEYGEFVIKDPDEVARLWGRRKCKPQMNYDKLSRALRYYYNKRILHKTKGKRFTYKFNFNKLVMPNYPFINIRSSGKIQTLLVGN
Procedure, shortened: as §1

ETV6 = ETV6 (Homo sapiens, UniProt P41212 1-452); settings: protein: recombinant; tags: N-terminal GST; dsDNA, one strand shown
Procedure, shortened: as §1

ETV1, sequence (P50549 whole entry): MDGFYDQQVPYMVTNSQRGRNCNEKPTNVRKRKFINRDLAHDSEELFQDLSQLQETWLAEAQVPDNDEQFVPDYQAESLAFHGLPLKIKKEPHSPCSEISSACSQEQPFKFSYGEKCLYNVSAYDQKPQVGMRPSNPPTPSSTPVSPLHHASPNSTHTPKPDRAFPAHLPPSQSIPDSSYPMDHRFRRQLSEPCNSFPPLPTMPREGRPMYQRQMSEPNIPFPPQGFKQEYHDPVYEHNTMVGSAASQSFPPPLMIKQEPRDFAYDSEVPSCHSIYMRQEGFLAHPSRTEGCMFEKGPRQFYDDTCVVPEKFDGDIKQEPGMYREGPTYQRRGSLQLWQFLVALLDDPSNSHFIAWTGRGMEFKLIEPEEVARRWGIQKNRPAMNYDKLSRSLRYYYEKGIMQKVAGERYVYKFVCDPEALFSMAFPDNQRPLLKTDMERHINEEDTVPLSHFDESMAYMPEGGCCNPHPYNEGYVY
HSF1, sequence (Q00613 whole entry): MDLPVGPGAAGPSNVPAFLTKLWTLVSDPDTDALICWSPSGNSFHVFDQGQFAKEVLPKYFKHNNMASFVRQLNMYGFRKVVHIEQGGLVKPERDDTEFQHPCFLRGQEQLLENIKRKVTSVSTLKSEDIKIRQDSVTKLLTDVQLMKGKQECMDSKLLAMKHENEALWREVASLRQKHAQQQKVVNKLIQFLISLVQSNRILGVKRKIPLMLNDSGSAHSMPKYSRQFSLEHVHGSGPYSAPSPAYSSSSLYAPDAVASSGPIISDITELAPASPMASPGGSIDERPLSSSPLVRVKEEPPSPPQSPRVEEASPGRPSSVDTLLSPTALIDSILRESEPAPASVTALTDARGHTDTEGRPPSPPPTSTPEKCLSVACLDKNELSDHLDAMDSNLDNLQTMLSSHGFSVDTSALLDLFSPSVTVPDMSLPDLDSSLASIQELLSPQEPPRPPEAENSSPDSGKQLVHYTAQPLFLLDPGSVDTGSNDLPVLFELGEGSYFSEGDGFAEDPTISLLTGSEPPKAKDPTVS
ELF4, sequence (Q99607 whole entry): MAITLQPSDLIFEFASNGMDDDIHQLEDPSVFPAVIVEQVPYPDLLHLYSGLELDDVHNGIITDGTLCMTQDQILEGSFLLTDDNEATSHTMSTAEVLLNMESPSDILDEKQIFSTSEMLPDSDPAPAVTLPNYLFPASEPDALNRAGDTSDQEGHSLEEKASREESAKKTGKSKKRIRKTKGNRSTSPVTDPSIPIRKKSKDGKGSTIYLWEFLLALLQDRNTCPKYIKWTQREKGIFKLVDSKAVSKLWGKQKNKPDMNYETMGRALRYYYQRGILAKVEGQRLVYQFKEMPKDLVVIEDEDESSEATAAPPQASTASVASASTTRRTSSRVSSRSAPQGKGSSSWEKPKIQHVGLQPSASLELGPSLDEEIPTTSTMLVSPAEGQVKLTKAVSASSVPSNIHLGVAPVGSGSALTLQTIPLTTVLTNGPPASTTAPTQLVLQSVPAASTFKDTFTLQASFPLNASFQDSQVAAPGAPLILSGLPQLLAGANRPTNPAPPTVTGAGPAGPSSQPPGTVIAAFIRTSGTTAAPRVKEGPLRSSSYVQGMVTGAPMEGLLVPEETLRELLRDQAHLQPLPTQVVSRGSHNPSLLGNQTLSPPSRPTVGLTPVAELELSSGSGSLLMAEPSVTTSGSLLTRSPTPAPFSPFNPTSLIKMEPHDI
ETV6, sequence (P41212 whole entry): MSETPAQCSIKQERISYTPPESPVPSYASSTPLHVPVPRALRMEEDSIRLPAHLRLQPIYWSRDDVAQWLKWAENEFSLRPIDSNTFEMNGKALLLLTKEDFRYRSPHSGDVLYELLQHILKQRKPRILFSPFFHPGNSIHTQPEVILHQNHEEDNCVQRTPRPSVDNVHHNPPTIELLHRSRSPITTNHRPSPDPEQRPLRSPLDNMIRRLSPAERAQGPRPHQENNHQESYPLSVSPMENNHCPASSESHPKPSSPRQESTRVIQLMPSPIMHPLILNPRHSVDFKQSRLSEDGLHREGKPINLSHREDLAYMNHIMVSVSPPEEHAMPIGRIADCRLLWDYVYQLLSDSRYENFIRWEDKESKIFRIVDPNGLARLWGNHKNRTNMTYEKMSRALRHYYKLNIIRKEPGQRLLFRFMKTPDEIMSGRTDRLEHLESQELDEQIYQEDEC
ETV5, sequence (P41161 whole entry): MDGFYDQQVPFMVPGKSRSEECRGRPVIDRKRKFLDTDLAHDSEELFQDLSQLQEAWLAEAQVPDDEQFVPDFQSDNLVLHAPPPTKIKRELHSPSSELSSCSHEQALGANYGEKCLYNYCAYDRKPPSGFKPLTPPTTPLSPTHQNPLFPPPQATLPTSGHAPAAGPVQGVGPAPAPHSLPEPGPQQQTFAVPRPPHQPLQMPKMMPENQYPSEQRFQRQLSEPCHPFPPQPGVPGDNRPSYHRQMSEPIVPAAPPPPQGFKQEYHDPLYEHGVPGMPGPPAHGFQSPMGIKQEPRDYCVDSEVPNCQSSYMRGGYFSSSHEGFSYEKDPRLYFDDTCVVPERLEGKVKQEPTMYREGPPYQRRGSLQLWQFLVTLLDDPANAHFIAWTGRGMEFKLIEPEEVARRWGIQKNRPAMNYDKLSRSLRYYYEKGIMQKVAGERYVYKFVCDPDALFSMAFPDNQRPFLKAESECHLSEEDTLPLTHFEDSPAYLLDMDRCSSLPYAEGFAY
CRX, sequence (O43186 whole entry): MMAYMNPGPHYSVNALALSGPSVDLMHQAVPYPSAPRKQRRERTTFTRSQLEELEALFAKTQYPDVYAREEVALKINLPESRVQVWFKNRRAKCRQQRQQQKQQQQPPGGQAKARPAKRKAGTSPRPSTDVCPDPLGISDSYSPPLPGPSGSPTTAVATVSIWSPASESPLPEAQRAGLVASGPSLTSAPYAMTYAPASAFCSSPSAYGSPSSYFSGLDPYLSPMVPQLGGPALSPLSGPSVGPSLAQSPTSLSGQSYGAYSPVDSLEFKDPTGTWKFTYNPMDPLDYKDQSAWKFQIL

Q: For TTAACT, which binding signal (FEV) is on record?
A: The binding signal was 1.25 fold enrichment (6-mer frequency, TF over GST control).

Q: And the binding signal (ETV5)?
A: Its binding signal is 1.2 fold enrichment (6-mer frequency, TF over GST control).

Q: And the binding signal (HSF1)?
A: The binding signal was 1.79 fold enrichment (6-mer frequency, TF over GST control).

Q: And the binding signal (SPIC)?
A: The binding signal was 1.36 fold enrichment (6-mer frequency, TF over GST control).

Q: What about the binding signal (ELF4) of the same sequence?
A: The binding signal was 1.23 fold enrichment (6-mer frequency, TF over GST control).

Q: What about the binding signal (ELK4) of the same sequence?
A: The binding signal was 1.2 fold enrichment (6-mer frequency, TF over GST control).

Q: What about the binding signal (ETV2) of the same sequence?
A: Its binding signal is 1.17 fold enrichment (6-mer frequency, TF over GST control).

Q: And the binding signal (ELF3)?
A: Its binding signal is 1.21 fold enrichment (6-mer frequency, TF over GST control).

Q: What about the binding signal (CRX) of the same sequence?
A: The binding signal was 2.72 fold enrichment (6-mer frequency, TF over GST control).

Q: What about the binding signal (ETV1) of the same sequence?
A: Its binding signal is 1.16 fold enrichment (6-mer frequency, TF over GST control).

Q: And the binding signal (ERF)?
A: The binding signal was 1.23 fold enrichment (6-mer frequency, TF over GST control).

Q: And the binding signal (ETV3L)?
A: The binding signal was 1.19 fold enrichment (6-mer frequency, TF over GST control).

Q: What about the binding signal (ETS2) of the same sequence?
A: The binding signal was 1.25 fold enrichment (6-mer frequency, TF over GST control).

Q: What about the binding signal (SPDEF) of the same sequence?
A: Its binding signal is 1.18 fold enrichment (6-mer frequency, TF over GST control).

Q: What about the binding signal (ETV7) of the same sequence?
A: The binding signal was 1.16 fold enrichment (6-mer frequency, TF over GST control).

Q: And the binding signal (ELF5)?
A: Its binding signal is 1.17 fold enrichment (6-mer frequency, TF over GST control).

Q: What about the binding signal (ETV3) of the same sequence?
A: Its binding signal is 1.22 fold enrichment (6-mer frequency, TF over GST control).

Q: What about the binding signal (ETV6) of the same sequence?
A: The binding signal was 1.17 fold enrichment (6-mer frequency, TF over GST control).
